Reference: PubChem BioAssay AID588850 (Sanford-Burnham Center for Chemical Genomics, 2011)
About 3,100 (0.86%) of roughly 360,000 compounds were called active. The list comes from a sample in which actives are over-represented; it also holds similar structures and randomly drawn compounds. Unmarked numbers belong to inactive results.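 How the source made its calls: active means at least 50% inhibition at 5 µM, scaled per plate between neutral and stimulator controls; inactive means the rest.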

Assay: NF-kB reporter blockers in CF airway cells – cell-based, GFP fluorescence, uHTS, primary screen (AID 588850);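 further: PAF is a Pseudomonas aeruginosa culture filtrate used as stimulus; plate controls were PAF-stimulated DMSO wells for no effect and unstimulated DMSO wells for full effect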
Details: KKLEB NF-kB-GFP reporter, PAF-induced, GFP fluorescence overnight; at 5 µM; stronger effect = higher value

First: Cc1ccccc1N1C(=O)C(Oc2ccc(Cl)cc2)C1CNCC1CCCO1 (configuration not stated)
Second: O=c1[nH]c2ccccc2n1C1CCN(CCOc2ccccc2)CC1
The inhibition of the first is lower: -17.5% for the first, -0.9% for the second.

Going from CC(Sc1nncn1C)C(=O)Nc1ccccc1-c1ccccc1 (configuration not stated) to CC1(C(=O)NS(=O)(=O)c2ccccc2)CCN1C(=O)c1ccccc1 (configuration not stated), the inhibition falls from -12.2% to -17.7%.

First: Cc1cccc(N(C(=O)Cc2cccs2)C(C(=O)NCc2ccco2)c2ccncc2)c1 (configuration not stated)
Second: CCOc1ccc(C(C)=O)cc1CSc1nnc(-c2ccncc2)n1CCOC
The inhibition of the first is lower: -3.5% for the first, -0.6% for the second.

Going from Cc1nn(C(C)C(=O)N2CCOCC2)c(=O)c2nn(-c3ccccc3)c(C)c12 (configuration not stated) to Nc1nonc1-n1nnc(C(=O)N/N=C/C2CCCCC2)c1-c1ccccc1, the inhibition rises from 1.5% to 3.7%.

Going from CC(=O)Nc1ccc(S(=O)(=O)NCC2CCC(C(=O)NCCc3ccccc3)CC2)cc1 (configuration not stated) to COc1cc(OC)c(C(=O)NNC(=O)c2ccc(NS(=O)(=O)c3cccs3)cc2)cc1OC, the inhibition falls from 8.9% to 0.1%.

Compared with CCCOc1ccc(-c2c(C(=O)N/N=C/c3ccco3)nnn2-c2nonc2N)cc1, CCOc1ccccc1Oc1cn[nH]c1-c1ccc(OC)cc1O is higher in inhibition: -21.8% for the first, 13% for the second.

Compared with CSc1ccc(CN2CCC2(C)C(=O)Nc2ccc(C)c(O)c2)cc1 (configuration not stated), CS(=O)(=O)N(CC(=O)Nc1ccc(F)cc1F)c1cccc([N+](=O)[O-])c1 is higher in inhibition: 0% for the first, 10.1% for the second.

First: CCCc1nc(N)nc2c1C(=O)CC(C)(C)C2
Second: COc1ccc2cc(-c3[nH]ncc3CNCCn3nc(C)cc3C)ccc2c1
The inhibition of the first is higher: 16.2% for the first, -8.4% for the second.

Going from COc1ccc(/C=C/C(=O)c2c(O)cc(OC)cc2OC)cc1 to COc1ccc(CNc2nccs2)cc1, the inhibition rises from -12.9% to -5.6%.

Compared with c1ccc(CNc2ncnc3[nH]ncc23)cc1, Clc1ccc2nc(CSc3ccccc3)cn2c1 is lower in inhibition: 0.6% for the first, -13.5% for the second.

Going from Nc1ccc(S(=O)(=O)Nc2nccc(/C=C/c3ccc(Br)s3)n2)cc1 to O=C(C1CCCO1)N1CCN(C(=S)NC2CC2)CC1 (configuration not stated), the inhibition falls from 14.6% to 3.7%.

For Nc1nonc1-n1nnc(C(=O)N/N=C/c2ccc(Cl)cc2)c1-c1ccc2c(c1)OCO2, the inhibition was 52.5% (active).
For COc1ccc(-c2cn[nH]c2-c2ccc(OC)cc2)cc1, the inhibition was 88% (active).
In the case of COc1ccc(CNc2ncnc3ccccc23)cc1, the inhibition is reported as 51.6% (active).
With Oc1cccc2ccc(/C=C/c3ccc(Br)s3)nc12 the inhibition was 82.5% (active).
For C[C@@H]1C[C@@H]2O[C@H]2/C=C\C=C\C(=O)Cc2c(Cl)c(O)cc(O)c2C(=O)O1, the inhibition was 60.3% (active).
